Data: PubChem BioAssay (NCI)
About 79,000 compounds went through this panel and 15% of them were active in at least one assay; those are over-represented in the sample as a whole. Calls of active or inactive are those of the source. No stated cut-off is given here; in the data, active means growth inhibition above about 70%; inactive means the rest.

Assays:
[1] = NCI Yeast Anticancer Drug Screen. Data for the rad50 strain (AID 155);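 further: 0% = growth of vehicle-only cultures of the same strain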; conditions: S. cerevisiae rad50 strain growth inhibition; at 50.0 µM; hits give high values
Method in brief: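 A DNA repair-deficient yeast mutant serves as the test organism; compound-induced growth inhibition is calculated against vehicle-treated cells.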

[2] = NCI Yeast Anticancer Drug Screen. Data for the mec2-1 strain (AID 157); conditions: S. cerevisiae mec2-1 strain, at 50.0 µM, hits give high values
Method in brief: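 Using mec2-1 yeast: add compound, measure growth, express inhibition versus vehicle-treated cultures.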

[3] = NCI Yeast Anticancer Drug Screen. Data for the sgs1 mgt1 strain (AID 161);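 further: 0% = growth of cultures given vehicle only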; conditions: S. cerevisiae sgs1 mgt1 strain, at 50.0 µM, hits give high values
Method in brief: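 Compounds are added to genetically altered yeast, and growth is compared with cultures given vehicle alone to give percent inhibition.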

[4] = NCI Yeast Anticancer Drug Screen. Data for the cln2 rad14 strain (AID 165);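 further: 0% = growth equal to vehicle treated cultures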; conditions: S. cerevisiae cln2 rad14 strain, at 50.0 µM, hits give high values
Method in brief: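 Yeast strain cln2 rad14, bearing defects in cell cycle control and DNA repair, serves as the test system; values reflect growth inhibition compared with vehicle.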

[5] = NCI Yeast Anticancer Drug Screen. Data for the bub3 strain (AID 167); conditions: S. cerevisiae bub3 mutant strain, at 50.0 µM, hits give high values
Method in brief: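 Inhibition values come from growth of compound-treated mutant yeast normalised to vehicle-treated controls.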

[6] = NCI Yeast Anticancer Drug Screen. Data for the mlh1 rad18 strain (AID 175); conditions: S. cerevisiae mlh1 rad18 strain growth inhibition; at 50.0 µM; hits give high values
Method in brief: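 Steps: expose repair-defective yeast to compound; measure growth; express inhibition against vehicle-treated controls.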

Measured: growth inhibition

Cn1nnc(C(=O)O)n1
inactive: [1] -7.75% | [2] -4.35% | [3] -4.7% | [4] -19.8% | [5] -11.4% | [6] -10.8%

CCc1nc(N)nc(C(=O)NCCNC(=O)c2nc(N)nc(CC)c2C)c1C
inactive: [1] -38.1% | [2] -14.2% | [3] -11.6% | [4] -16.7% | [5] -13.4% | [6] -45.5%

COC1=CC(=O)N/C1=C(\OC)c1ccccc1
inactive: [1] -24.5% | [2] -0.95% | [3] -7% | [4] -5.6% | [5] -15.2% | [6] -5.2%

C/C(=N/NC(N)=O)c1ccccc1Cl
inactive: [1] -3.75% | [2] 3.5% | [3] -14.9% | [4] -20.4% | [5] -6.7% | [6] 12.8%

Cn1c(/N=C(/N)N=C(N)N)cc(=O)n(C)c1=O
inactive: [1] 12.8% | [2] 5.45% | [3] 20.3% | [4] 34.7% | [5] 29.6% | [6] 21.8%

N/C(=N\N=C\c1ccccn1)NO
inactive: [1] 1.05% | [2] -12.6% | [3] -5.35% | [4] -6.95% | [5] -6.15% | [6] 0.7%

CC1C(=O)OC2C1CCC1(C)C=CC(=O)C(C)C21 (stereo unspecified)
inactive: [1] 10.7% | [2] 4.95% | [3] 1.15% | [4] -23.2% | [5] 1.85% | [6] 14.8%

FC(F)(F)C[P+](c1ccccc1)(c1ccccc1)c1ccccc1
inactive: [1] 40.9% | [2] 13.1% | [3] 15.3% | [4] 16.9% | [5] 11.5% | [6] 26%

O=COCCOC=O
inactive: [1] 19.9% | [2] 5.55% | [3] -23.6% | [4] 20.6% | [5] 10.2% | [6] 14.2%

Cc1ccc(C(N)=Nc2ccccc2)cc1
inactive: [1] 0.65% | [2] 0% | [3] -0.3% | [4] -2.85% | [5] 3.3% | [6] 23.4%

COc1cc2ccc3c(c2cc1OC)CCc1cn[nH]c1-3
inactive: [1] 2.05% | [2] 3.4% | [3] 8% | [4] 27.4% | [5] 11.8% | [6] 9.45%

CN(C)C(=S)Oc1ccc([N+](C)(C)C)cc1
inactive: [1] -3.7% | [2] 3.55% | [3] 2.5% | [4] -4.6% | [5] 3.15% | [6] -1%

COc1ccccc1NC(=O)NC1CCCCC1
inactive: [1] -2.8% | [2] -4.65% | [3] -8.2% | [4] -88% | [5] 5.5% | [6] -15.2%

CC(C)(C)OC(=O)NC(C)(C)C(=O)NCCC(=O)O
inactive: [1] 0% | [2] -70% | [3] -1.8% | [4] 3.35% | [5] -15.2% | [6] -13.5%

CC(=O)COc1cccc2ccccc12
inactive: [1] -1.15% | [2] -3.1% | [3] -2.05% | [4] -36.4% | [5] -23.8% | [6] -2.35%

CC1(C=O)CCCC2(C)[C@@H]1CCC13CC(CC[C@H]12)C(C(=O)O)C3 (stereo partly specified)
inactive: [1] 28.9% | [2] 30.6% | [3] 22.6% | [4] 14.3% | [5] 26.8% | [6] 16.7%

CC1C(=O)C23CC1CCC2C12COC(O)C1C(C)(C)C(O)CC2OC3=O (stereo unspecified)
inactive: [1] -10.4% | [2] -5.95% | [3] -12.7% | [4] 17.1% | [5] -43.6% | [6] -16.4%

CC(C)(C)OC(=O)NN(CC(=O)OCc1ccccc1)N=O
inactive: [1] 5.35% | [2] -2.15% | [3] 2.9% | [4] -42.5% | [5] 10.2% | [6] -7.6%

[N-]=[N+]=NC(=O)c1cccc2c1Cc1ccccc1-2
inactive: [1] 8.85% | [2] 0.75% | [3] -4.05% | [4] -40.9% | [5] -11.5% | [6] -0.4%

CC(=O)[OH+]c1c(I)cc(I)cc1C(=O)[O-].CC(=O)[OH+]c1c(I)cc(I)cc1C(=O)[O-].[Cu+2]
inactive: [1] -8.15% | [2] 2.3% | [3] -5.8% | [4] -5% | [5] 11.5% | [6] 4.95%

O=C(CCl)Nc1cc2ccccc2c2ccccc12
inactive: [1] 0.65% | [2] -23.6% | [3] -10.9% | [4] 1.6% | [5] 9.6% | [6] 8.6%

CN(C)CC(O)C(=O)O (stereo unspecified)
inactive: [1] -12.7% | [2] 20.4% | [3] -5.6% | [4] 7.45% | [5] 3.7% | [6] -13.8%

CCN(CC)CCN(Cc1ccccc1)C(=S)NC(=O)c1ccccc1
inactive: [1] -4.35% | [2] 2.15% | [3] -5.25% | [4] -5.8% | [5] 7.35% | [6] -19.5%

COc1ccc(N2N=NN(C(C)C)/C2=C(/Cl)c2nnnn2-c2ccc(OC)cc2)cc1
inactive: [1] 25.8% | [2] 42.9% | [3] 33.8% | [4] 19.1% | [5] 24.9% | [6] 39.3%

NC(=S)NNCC(=O)CC(O)(C(F)(F)F)C(F)(F)Cl (stereo unspecified)
inactive: [1] -21.2% | [2] -6.95% | [3] -21.6% | [4] -21.9% | [5] 21.4% | [6] -0.65%

O=CCCn1[nH]c(=O)ccc1=O
inactive: [1] 2.4% | [2] -4.65% | [3] 15.9% | [4] 20.2% | [5] 25.1% | [6] 12.9%

CC(=O)OC12C3C4C1C1C2C3C41OC(C)=O (stereo unspecified)
inactive: [1] -4.95% | [2] 11.8% | [3] -24.1% | [4] 0.9% | [5] -16.4% | [6] -7.5%

O=S(=O)(CS(=O)(=O)Nc1ccccc1)Nc1ccccc1
inactive: [1] 21.1% | [2] 26.9% | [3] 21.7% | [4] -4.45% | [5] 11.3% | [6] 21.3%

CC[C@@]1(C)CCC2c3ccc(O)cc3CC[C@H]2C1C (stereo partly specified)
inactive: [1] -2.1% | [2] -9.1% | [3] 21.4% | [4] 42.6% | [5] -8.75% | [6] -6.6%

COc1ccc(NC(C)=O)cc1Br
inactive: [1] -12.8% | [2] -40.5% | [3] -11.1% | [4] -16.8% | [5] -17.6% | [6] -20.9%

CC(=O)O[C@@H]1C[C@]2(C)[C@@H](C(C)=O)CC[C@H]2[C@@H]2CCC3=CC(=O)CC[C@]3(C)[C@H]21
inactive: [1] -7.5% | [2] -8.25% | [3] -23% | [4] 11.4% | [5] -10.4% | [6] 13.2%

Nc1ccc(CCc2ccc3ccccc3n2)cc1
inactive: [1] 33.2% | [2] -9.25% | [3] 15.9% | [4] 7.9% | [5] -16.2% | [6] 33.5%

O=C(Oc1ccccc1)C(Cc1ccccc1)NC(=O)C(F)(F)F (stereo unspecified)
inactive: [1] 4.6% | [2] 7.7% | [3] -4.8% | [4] 1.5% | [5] 5.85% | [6] -37.4%

Cc1cc2c(C(C)C)c(O)c(O)c(C=Nc3ccccc3)c2c(O)c1-c1c(C)cc2c(C(C)C)c(O)c(O)c(C=Nc3ccccc3)c2c1O
inactive: [1] 1.45% | [2] 34% | [3] 49.6% | [4] -23% | [5] -2.3% | [6] 52.8%

Cc1ccc([N+](=O)[O-])cc1NC(=O)C(=O)Cc1nc2ccc(C(=O)c3ccccc3)cc2[nH]c1=O
inactive: [1] -4.7% | [2] -20.7% | [3] -9.05% | [4] 11.6% | [5] 10.3% | [6] -5.7%

Nc1n[nH]c(=S)s1
inactive: [1] 6.8% | [2] -12.1% | [3] 7.35% | [4] -8.7% | [5] -12.3% | [6] 3.55%

COc1cccc(C(=O)NCCNCCNC(=O)c2cccc(OC)c2OC)c1OC
inactive: [1] -0.8% | [2] 0.7% | [3] -3.95% | [4] -6.6% | [5] -1.75% | [6] -2.35%

CNC(=O)C1CCCN1C(=O)C(Cl)Cl (stereo unspecified)
inactive: [1] -1.95% | [2] -10.6% | [3] 0.9% | [4] -21.9% | [5] -10.8% | [6] 14.2%

O=C(CCC(=O)Nc1cccc(Cl)c1)CC(=O)c1ccc(F)cc1
inactive: [1] -11.2% | [2] -1.8% | [3] 6.3% | [4] -23.9% | [5] -0.85% | [6] -4.85%

S=C(Nc1cccc2ccccc12)N1CCCCC1
inactive: [1] 51.7% | [2] 39% | [3] 50.7% | [4] 18.1% | [5] 61% | [6] 35.7%

Cn1c(O)c2c(c1O)C(=Nc1ccccc1)c1ccccc1C2=O
active: [1] 89.2% | [2] 98.5% | [3] 93% | [4] 94.2% | [5] 98.6% | [6] 97.9%
